Laboratory results taken from PubChem BioAssay (NCI).
Compounds without any hit were thinned out: in the full panel of roughly 83,000, 20% have a hit.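 Percent growth is the endpoint: 0 to 100 indicates growth inhibition (40 means 60% inhibition), 0 means no net growth, and negative values indicate cell death.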

Legend:
Assay in all cases: NCI-60 one-dose screen, 48 h (100 = growth as untreated, 0 = no growth, -100 = all killed)
Conditions in all cases: 10 µM unless noted; active means growth percent below 10; inactive means the rest
[1] = test system: NCI-H23 lung
[2] = test system: NCI-H226 lung
[3] = test system: NCI-H322M lung
[4] = test system: HOP-62 NSCLC
[5] = test system: NCI-H460 lung
[6] = test system: HOP-92 NSCLC
[7] = test system: NCI-H522 lung
[8] = test system: A549/ATCC NSCLC
[9] = test system: 786-0 renal
[10] = test system: COLO 205 colon
[11] = test system: DU-145 prostate
[12] = test system: MALME-3M melanoma
[13] = test system: MDA-MB-231 breast
[14] = test system: SF-268 CNS
[15] = test system: SF-295 CNS
[16] = test system: SF-539 CNS
[17] = test system: UACC-257 melanoma
[18] = test system: M14 melanoma
[19] = test system: K-562 leukemia
[20] = test system: RXF 393 renal

Measured: growth

Cc1ccc(C(c2c(O)c3cc(Br)ccc3[nH]c2=O)c2c(O)c3cc(Br)ccc3[nH]c2=O)cc1
inactive: [1] 86.7% | [2] 74% | [3] 96.7% | [4] 77% | [5] 89.5% | [6] 74.1% | [7] 77.8% | [8] 89.5% | [9] 92.6% | [10] 111% | [11] 102% | [12] 91% | [13] 70.5% | [14] 87.1% | [15] 75.6% | [16] 91.2% | [17] 98.3% | [18] 93.3%

O=c1[nH]c2c(s1)CCCC2CN1CCCCC1 (stereo unspecified)
inactive: [1] 96.5% | [2] 95.1% | [3] 112% | [4] 83.7% | [5] 106% | [6] 104% | [7] 89.5% | [8] 80.4% | [9] 96.2% | [10] 98.4% | [11] 109% | [12] 107% | [13] 133% | [14] 98.7% | [15] 104% | [16] 105% | [17] 92% | [18] 90.6%

CC(C)Cc1ccc(C(C)C(=O)NCc2ccc(Cn3c(=O)sn(-c4ccc(Cl)cc4)c3=O)cc2)cc1 (stereo unspecified)
inactive: [1] 85.6% | [2] 82.6% | [3] 90.2% | [4] 85.7% | [5] 61.1% | [6] 75.7% | [7] 91.9% | [8] 75.4% | [9] 85.3% | [10] 74% | [11] 84.4% | [12] 79.2% | [13] 66.1% | [14] 79.9% | [15] 80.9% | [16] 63% | [17] 81.1% | [18] 84.7%

COC(=O)C1NC(=S)N(c2ccc(Cl)cc2)C1/C=C/c1ccccc1 (stereo unspecified)
inactive: [1] 91% | [2] 104% | [3] 110% | [4] 103% | [5] 109% | [6] 78.6% | [7] 93.7% | [8] 98.1% | [10] 108% | [11] 100% | [19] 106% | [12] 103% | [13] 95% | [20] 110% | [14] 101% | [15] 91% | [16] 94.6% | [17] 99.3% | [18] 87.1%

COc1ccc(C(=O)c2cc3c(N)c(C(=O)Nc4ccc(Cl)cc4)sc3nc2C)cc1
inactive: [1] 89.7% | [2] 57.1% | [3] 87.1% | [4] 37.5% | [5] 68.4% | [6] 78.2% | [8] 77.1% | [9] 81.6% | [10] 85.8% | [11] 90.1% | [19] 31.1% | [12] 58.7% | [13] 81.2% | [14] 56.4% | [15] 89.3% | [16] 71.9% | [17] 77.3% | [18] 61.5%

CN(C)c1ccc(-c2c(C#N)c(N)n3nc(N)c(C#N)c3c2C#N)cc1
inactive: [1] 96.9% | [2] 86% | [3] 82% | [4] 57.8% | [5] 70.1% | [6] 60.1% | [8] 73.6% | [9] 93.1% | [10] 75.4% | [11] 67.1% | [19] 109% | [12] 116% | [13] 43.2% | [20] 65.5% | [14] 77% | [15] 104% | [16] 78.2% | [17] 113% | [18] 69.1%

CC[N+](CC)(CCCC(C)[N+]1(Cc2ccccc2)C(C)=CC=C1C)Cc1ccccc1 (stereo unspecified)
inactive: [1] 72.3% | [2] 81.2% | [3] 96.7% | [4] 98.1% | [5] 97% | [6] 55.3% | [7] 75% | [9] 99.5% | [10] 67.9% | [11] 101% | [19] 54.6% | [12] 87.8% | [13] 78.6% | [14] 98.9% | [15] 97.8% | [16] 97.6% | [17] 84.2% | [18] 66.5%

Cn1c(=O)c2[nH]c(CCCc3nc4c([nH]3)c(=O)n(C)c(=O)n4C)nc2n(C)c1=O
inactive: [1] 117% | [2] 105% | [3] 114% | [4] 97.4% | [5] 105% | [6] 101% | [8] 105% | [9] 107% | [10] 111% | [11] 118% | [19] 105% | [12] 108% | [13] 113% | [14] 104% | [15] 111% | [16] 98.9% | [17] 114% | [18] 111%
